This passage reports Potency and activation results from PubChem BioAssay (Tox21).

SMILES strings stand for the structures. Inconclusive results are not listed. Where a call stands in place of a potency, no number is given. Active and inactive are the calls of the source. The call rests on the fitted dose curve.
Potency means the concentration at half of the fitted maximal effect.

Sequence of 5-hydroxytryptamine receptor 2A (Homo sapiens) (P28223 whole entry, looked up): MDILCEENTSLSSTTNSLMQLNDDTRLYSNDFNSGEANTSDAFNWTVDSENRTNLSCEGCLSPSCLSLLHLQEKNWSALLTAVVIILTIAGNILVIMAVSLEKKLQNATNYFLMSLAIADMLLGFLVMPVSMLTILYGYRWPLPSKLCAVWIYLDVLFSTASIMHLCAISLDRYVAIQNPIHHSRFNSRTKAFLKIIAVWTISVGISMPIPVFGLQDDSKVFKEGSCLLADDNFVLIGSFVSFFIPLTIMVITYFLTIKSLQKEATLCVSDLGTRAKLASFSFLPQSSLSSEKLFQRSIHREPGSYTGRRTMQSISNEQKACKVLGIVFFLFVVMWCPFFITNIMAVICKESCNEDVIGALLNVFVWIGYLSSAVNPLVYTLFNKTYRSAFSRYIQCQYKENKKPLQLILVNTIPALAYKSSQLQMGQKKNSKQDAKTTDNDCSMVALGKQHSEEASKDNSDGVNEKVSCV

The test deals with 5-hydroxytryptamine receptor 2A (Homo sapiens) (UniProt P28223). In words: 5-hydroxytryptamine receptor 2A (HTR2A) small molecule agonists, cell-based qHTS assay (AID 1963587). Further: nearly all actives have a fitted effect of over 30% in size. The conditions noted are these: HTR2A-CHO cells, calcium flux fluorescence, agonist mode; series mostly up to 76.8 µM. From the text:
National Center for Advancing Translational Sciences [NCATS]
Division of Preclinical Innovation [DPI]
U.S. Environmental Protection Agency [EPA]
National Institutes of Environmental Health Sciences [NIEHS]
National Toxicology Program [NTP]
U.S. Food and Drug Administration [FDA]
The HTR2A receptor is a subtype of the 5-HT2 receptor that belongs to the serotonin receptor family and is a G protein-coupled receptor (GPCR). The HTR2A-CHO cell line stably expressing human 5-hydroxytryptamine receptor 2A (HTR2A) can be used for screening agonists of interactions between 5-HT2 and its ligands. The HTR2A-CHO calcium flux assay is a homogeneous fluorescence-based assay for detecting the intracellular calcium level using FDSS kinetic plate reader system.
HTR2A-CHO cells were dispensed at 2000 cells/3uL/well in 1536-well black-clear bottom plates using a Multidrop Dispenser. After the assay plates were incubated at a 37 C/5% CO2 incubator for 18 h, 3 uL of Dye Loading Buffer was transferred to the assay plate by a Flying Reagent Dispenser. The assay plates were incubated at 37 C for 1h. For agonist mode, 23 nL of compounds dissolved in DMSO, positive controls or DMSO only was transferred to the assay plate by a pin tool. The fluorescence intensity in the plates was measured using FDSS 7000EX kinetic plate reader for 2 min at 1 sec intervals.
For the compound `CC(C)C/C=C(\C=O)c1ccccc1`, the Potency result was “inactive”.

`C[C@H](CCC(=O)NCC(=O)O)[C@H]1CC[C@H]2[C@@H]3[C@H](O)C[C@@H]4C[C@H](O)CC[C@]4(C)[C@H]3C[C@H](O)[C@]12C`: the Potency result is “inactive”. The same measure, in the same setting: the result for `C=CC(=O)OCCCCCCCCCC` reads “inactive”; that for `COCCCCCCCCOCCC[Si](C)(O[Si](C)(C)C)O[Si](C)(C)C`, “inactive”; that for `CN=C(N)NC(=O)Nc1c(C)cccc1C`, 6.74 µM (active). As to `COc1ccc(C(=O)c2ccc(OC)cc2O)c(O)c1`, the Potency result is “inactive”. For `C=CC(=O)OCCOC(=O)CCC(=O)O`, the Potency entry is “inactive”. `CC1CCc2c(N3CCC(O)CC3)c(F)cc3c(=O)c(C(=O)O)cn1c23` (stereo not given): the Potency entry was “inactive”. Still for that read-out and setting: the result for `CC(CN(C)C)C(C)(O)Cc1ccc(Cl)cc1` (stereo not given) reads “inactive”. As to `Oc1cn2c(n1)Nc1ccc(Cl)c(Cl)c1C2`, the activation was 4.55% [at 15.9 µM] (inactive). For `O=C1c2ccccc2C(=O)c2cc(O)ccc21`, the Potency result is “inactive”. Regarding `Cc1nc2n(c(=O)c1CCN1CCC(C(=O)c3ccc(F)cc3)CC1)CCS2`, the Potency entry is “inactive”. Regarding `C[N+]1(C)CCCC(OC(=O)C(O)(c2ccccc2)c2ccccc2)C1` (stereo not given), the Potency result was “inactive”. With `C/C(=C(\CCOP(=O)(O)O)SC(=O)c1ccccc1)N(C=O)Cc1cnc(C)nc1N`, the activation was -0.64% [at 7.02 µM] (inactive). For the compound `O=S(=O)(O)c1ccc(Cl)cc1`, the Potency entry is “inactive”.

As for `C=CCc1ccccc1OCC(O)CNC(C)C` (stereo not given), the Potency result is “inactive”. On to `O=[N+]([O-])c1ccc2[nH]ncc2c1`, for which the Potency result is “inactive”. Consider `FC1(F)C(F)(F)C(F)(F)C2(F)C(F)(C1(F)F)C(F)(F)C(F)(F)C1(F)C(F)(F)C(F)(F)C(F)(F)C(F)(F)C12F` (stereo not given), for which the Potency entry is “inactive”. On the same count and under the same terms, the result for `Cc1cc(=O)[nH]c(=O)[nH]1` reads “inactive”. `CN(C)C(=O)Nc1ccc(Oc2ccc(Cl)cc2)cc1`: the Potency result is “inactive”.

Turning to `C=CCOc1c(Br)cc(Br)cc1Br`, the Potency entry was “inactive”. Still for that read-out and setting: then `c1ccc(CNc2ncnc3nc[nH]c23)cc1`, with “inactive”; and `CCCCCN(CCCOC)C(=O)C(CCC(=O)O)NC(=O)c1ccc(Cl)c(Cl)c1` (stereo not given), with “inactive”; and `NC(=O)CC[C@@H](N)C(=O)O`, with “inactive”. Turning to `C=CC(=O)OCC(CO)(COCC(COC(=O)C=C)(COC(=O)C=C)COC(=O)C=C)COC(=O)C=C`, the Potency result is “inactive”. On the same count and under the same terms, then `CCCC(=O)O[C@]1(C(=O)CC)CC[C@H]2[C@@H]3CCC4=CC(=O)CC[C@]4(C)[C@H]3[C@@H](O)C[C@@]21C`, with “inactive”. With `CC(C)c1ccc2oc3nc(N)c(C(=O)O)cc3c(=O)c2c1`, the Potency entry is “inactive”. For the compound `CCCCCCCCCCOC(C)=O`, the Potency result is “inactive”.

Turning to `O[C@@H]1CO[C@H]2[C@@H]1OC[C@@H]2O`, the Potency entry was “inactive”. Take `C=C1C[C@@]23CC[C@H]4[C@@](C)(CCC[C@@]4(C)C(=O)O[C@@H]4O[C@H](CO)[C@@H](O)[C@H](O)[C@H]4O)[C@@H]2CC[C@]1(O[C@@H]1O[C@H](CO)[C@@H](O)[C@H](O[C@@H]2O[C@H](CO)[C@@H](O)[C@H](O)[C@H]2O)[C@H]1O[C@@H]1O[C@H](CO)[C@@H](O)[C@H](O)[C@H]1O)C3`: the Potency entry is “inactive”. The same measure, in the same setting: then `Nc1ccc(Cl)c([N+](=O)[O-])c1`, with “inactive”; and `CCN(CC)c1cccc(C)c1`, with “inactive”; and `O=C(O)C(Cc1cc(I)c(O)c(I)c1)c1ccccc1` (stereo not given), with “inactive”.

Take `CCN1CCCC1CNC(=O)c1cc(S(=O)(=O)CC)c(N)cc1OC` (stereo not given): the Potency entry was “inactive”. Turning to `COc1ccc(OC)c(NC(=O)CC(C)=O)c1`, the Potency result was “inactive”. The same measure, in the same setting: the result for `NS(=O)(=O)c1cc(C(=O)NN2C[C@H]3[C@H]4CCC(C4)[C@H]3C2)ccc1Cl` reads “inactive”.

With `CCc1cccc(C)c1N(C(=O)C(=O)O)C(C)COC` (stereo not given), the Potency entry was “inactive”. For the compound `O=C1c2ccccc2C(=O)C1(O)O`, the Potency result was “inactive”. `COc1ccc(C(C)=O)cc1`: the Potency entry is “inactive”. As to `CCCCNc1c(C(=O)OCC)c(C)nc2c1cnn2CC`, the Potency entry is “inactive”.
